Assay outcomes: PubChem, several laboratories
Calb biofilm kill: kills Candida albicans biofilms | 0.14% of 85,000 active | AID 834 | C. albicans biofilm + clotrimazole, Alamar Blue | inhibition, % at 6 µM;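 active means inhibition above 20%; inactive means inhibition below 20%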;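 further: preformed 24 hr biofilms exposed to compound for 48 hr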
cytoskel mod: modifiers of cytoskeleton assembly | inhibition, % at 2 µM | HUVEC TNFa F-actin phalloidin imaging, high content | 0.18% of 91,000 active;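 active means inhibition above the batch mean plus 3 SD and confirmed as a hit by visual image inspection, cut at about 30% in these data, passing the limit was not always enough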
ERa SRC1 inh: blocks coactivator binding to human estrogen receptor alpha. P03372. TR-FRET ER-alpha LBD / SRC-1 peptide, estradiol-bound. inhibition, % at 25.6 µM. 1.7% of 86,000 active. AID 629; in the data active means inhibition above about 50%
ERa SRC1 pot: enhances coactivator binding to human estrogen receptor alpha. P03372. TR-FRET ERalpha-LBD/SRC-Cy5 coactivator binding, 2 h; 100 = basal binding, no effect. coactivator binding (% of control), % at 25.6 µM. 1.3% of 86,000 active. AID 639; in the data active means activity above about 200%;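 further: binding measured in presence of low estradiol as agonist stimulus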
E-sel TNF inh: blocks E-selectin expression induced by TNF alpha. HUVEC TNFa-induced E-selectin immunofluorescence, high content. AID 1246. 0.71% of 120,000 active. inhibition, % at 2 µM;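 active means inhibition above the batch mean plus 3 SD, and confirmed as a hit on visual image review, cut at about 43% in these data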
ERb coact inh: ER-beta (human) coactivator binding inhibition. inhibition, % at 25.6 µM. AID 633. Q92731. 1.3% of 86,000 active. TR-FRET ER-beta LBD / SRC1-Cy5 peptide binding; receptor agonist-loaded with 1 µM estradiol;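 active means compounds whose percent inhibition of the receptor-coactivator binding signal exceeds about 50% in the single-dose screen, limit read from the data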
Target sequence (Q92731 whole entry, looked up, the tested form may be a part): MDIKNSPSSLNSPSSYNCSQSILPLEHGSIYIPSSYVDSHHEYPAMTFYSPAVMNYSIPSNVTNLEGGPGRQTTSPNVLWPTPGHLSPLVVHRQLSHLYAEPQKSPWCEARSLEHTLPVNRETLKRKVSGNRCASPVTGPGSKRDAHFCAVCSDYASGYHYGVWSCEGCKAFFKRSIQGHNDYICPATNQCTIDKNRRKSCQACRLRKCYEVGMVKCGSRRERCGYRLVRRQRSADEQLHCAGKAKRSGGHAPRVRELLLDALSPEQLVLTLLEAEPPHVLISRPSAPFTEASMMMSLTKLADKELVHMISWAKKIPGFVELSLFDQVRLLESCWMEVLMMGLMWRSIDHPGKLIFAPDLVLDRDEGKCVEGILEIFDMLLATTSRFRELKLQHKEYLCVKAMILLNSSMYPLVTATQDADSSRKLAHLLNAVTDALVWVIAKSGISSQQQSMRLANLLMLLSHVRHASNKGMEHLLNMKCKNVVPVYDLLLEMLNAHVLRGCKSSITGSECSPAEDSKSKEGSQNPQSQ
A number is an active result; . = inactive; / = no result shown; [ ] = another dose, or the depositor's remark. Only some compounds are listed: those with a hit (about 2.9% of all), similar ones and a draw of the others.

SMILES | Calb biofilm kill | cytoskel mod | ERa SRC1 inh | ERa SRC1 pot | E-sel TNF inh | ERb coact inh
CCCCc1ccc(NC(=S)Nc2ccc(Nc3ccc(OC)cc3)cc2)cc1 | / | / | / | / | . | /
CCC(Sc1nc(C)cc(=O)[nH]1)C(=O)Nc1nc2c(s1)CCCC2 (stereo not given) | . | . | . | . | . | .
CC(=O)Nn1c(-c2ccccc2)cc2ccccc21 | . | . | . | . | . | .
COC(=O)c1ccc(CSc2nnc(-c3ccncc3)n2Cc2ccccc2)o1 | . | 76 | . | . | . | .
N#CC(C(=O)NCCc1ccccc1)c1nc2ccccc2nc1N1CCOCC1 (stereo not given) | . | / | 75.5[fluorescence artefact?] | . | . | .
CCCCN1CCc2c([nH]c3c(C)cccc23)C1=O | . | / | . | 587.2[fluorescence artefact?] | . | .
O=C1c2ccccc2C(=O)N1CCCc1nc2ccccc2c(=O)n1CCCn1ccnc1 | . | . | . | 516 | . | .
CN(C)C(=S)NC1CCS(=O)(=O)C1 (stereo not given) | / | / | / | / | . | /
COc1nc(-c2ccccc2)ccc1-c1noc(-c2ccc(F)cc2)n1 | . | / | . | . | / | .
COc1ccc(CC(=O)NC2=NCCS2)cc1 | / | . | / | / | . | /
COc1ccccc1CCNC(=O)c1ccoc1C | . | . | . | . | . | .
CCCCNC(=O)NCc1cnn(C)c1C | / | / | / | / | . | /
CC1(C)Cc2c(sc3c4nnnn4c4nnnn4c23)CO1 | . | / | 80 | . | . | .
Cc1nc(/C=[N+](\[O-])C(C)(C)/C=N/O)n(O)c1C | . | . | . | . | . | 56[fluorescence artefact?]
CCC1=NN2C(=N)/C(=C\c3ccc(OCc4cc(=O)n5nc(CC)sc5n4)c(OC)c3)C(=O)N=C2S1 | / | / | / | / | . | /
CCOC(=O)c1c(C)oc2c1c(C(c1ccccc1)N1CCOCC1)c(O)c1ccccc12 (stereo not given) | / | . | / | / | . | /
CC(C)(/C=N/O)/[N+]([O-])=C/c1ccco1 | . | . | . | . | . | .
COc1ccc2c(c1)c(=O)oc1cc(OCC(=O)N3CCC(C)CC3)ccc12 | . | . | 59 | . | . | 60
O=C(c1cccs1)N1CCN=C1SCc1ccccc1 | . | . | . | . | 44 | .
O=C(NC(=S)Nc1nc2c(s1)CSc1ccccc1-2)c1ccccc1 | . | . | . | . | . | .
COCCNC(=O)c1c(N)n(/N=C/c2cccs2)c2nc3ccccc3nc12 | . | . | 67.7 | . | . | .
Cc1onc(-c2ccccc2Cl)c1C(=O)NCc1cccnc1 | . | / | 52.2 | . | . | .
COCCSc1ccccc1C(=O)Nc1cc(C)on1 | . | . | . | . | . | 96[fluorescence artefact?]
COc1ccc(CCNC(=O)c2cc(-c3ccccc3OC)on2)cc1OC | . | . | . | 236[fluorescence artefact?] | . | .
COC(=O)C1C(=O)C2=C(CC1C)NC(C)=C(C(=O)OC1CCCCC1)C2c1ccc(N(C)C)cc1 (stereo not given) | . | . | . | 222.9 | . | .
SMILES | Calb biofilm kill | cytoskel mod | ERa SRC1 inh | ERa SRC1 pot | E-sel TNF inh | ERb coact inh
Cc1sc2ncnc(SCC(=O)NC(C)(C)C)c2c1C | / | / | / | / | . | /
COc1ccc(-c2nnc3sc(-c4ccc(Br)o4)nn23)cc1OC | . | / | 62 | . | / | .
N#Cc1sc2nc(-c3ccccc3)cc(-c3ccco3)c2c1N | . | . | 89[fluorescence artefact?] | . | . | 76[fluorescence artefact?]
CCN(CC)S(=O)(=O)c1ccc(C(=O)NCc2ccc(C)cc2)cc1 | . | . | . | . | . | 62
O=C(CCC1CCCN(C(=O)CCN2CCCCC2=O)C1)NCc1ccccc1F (stereo not given) | / | / | / | / | . | /
CCOC(=O)N1CCC(n2c(SCC(=O)N3CCC(C)CC3)nc3ccccc3c2=O)CC1 | 24 | . | . | . | . | .
O=C(Nc1cccnc1)c1coc(=O)c2ccccc12 | . | 55 | . | . | / | .
CSCC[C@H](NC(=O)OC(C)(C)C)c1nnc(SCC=C(C)C)o1 | . | . | . | . | . | .
NC(=S)n1[nH]c(-c2ccc([N+](=O)[O-])cc2)c(N=Nc2ccccc2[N+](=O)[O-])c1=O | / | / | / | / | . | /
CC1(C)NC(=O)N(CCCSc2ccc(Cl)cc2)C1=O | . | / | . | . | . | .
CCN1C(=O)CC(N2CCN(c3ccc(C(=O)c4ccccc4)cc3)CC2)C1=O (stereo not given) | . | . | . | . | . | .
COC(=O)CCNC(=O)Cn1cnc2sc3c(c2c1=O)CCCC3 | / | / | / | / | . | /
CCOc1ccc(C(=O)CCN2CCCCC2)cc1 | . | / | . | . | . | 59
Cc1ccc(-c2n[nH]c(=S)n2/N=C/C=C\c2ccccc2[N+](=O)[O-])cc1 | . | . | 52 | 270[fluorescence artefact?] | . | .
CCOc1ccc(-n2c(=O)c3sccc3n(CC(=O)Nc3cccc(OC)c3)c2=O)cc1 | / | / | / | / | . | /
CC(=O)c1ccc(N2CCN(C(=S)Nc3ccccc3)CC2)cc1 | / | . | / | / | . | /
CC[n+]1c(/C=C2/C=C(C)CC(C)(C)C2)sc2ccc(OC)cc21 | / | . | / | / | 67.4 | /
CCOc1ccccc1NC(=O)N1CCC(NC(=O)c2ccccc2C)CC1 | . | . | . | . | . | .
C=CCn1c(SCC(=O)Nc2ccc(C(=O)OC(C)C)cc2)nnc1-c1cccs1 | . | / | . | 825[fluorescence artefact?] | . | .
COc1ccc(-c2ccc(-c3nnc(-c4ccncc4)o3)cc2)cc1 | . | / | 56[fluorescence artefact?] | . | . | .
CC(C)C(OC(=O)c1ccco1)C(=O)NC1CCCCC1 (stereo not given) | . | . | . | . | . | .
Cc1cc(C)cc(N(C(=O)c2csnn2)C(C(=O)NC(C)(C)C)c2cccnc2)c1 (stereo not given) | / | / | / | / | . | /
C=CCSc1nc2ccccc2n1C(=O)/C=C/c1cc(OC)c(OC)c(OC)c1 | / | . | / | / | 66.5 | /
COc1nc(-c2ccccc2)ccc1-c1noc(-c2cccnc2)n1 | . | . | . | 487[fluorescence artefact?] | / | .
CC(C)c1nnc(NC(=O)C2CCN(c3cnccn3)CC2)s1 | . | . | . | . | . | .
SMILES | Calb biofilm kill | cytoskel mod | ERa SRC1 inh | ERa SRC1 pot | E-sel TNF inh | ERb coact inh
CCN(CC)S(=O)(=O)c1cccc(C(=O)Nc2cccc(C)c2)c1 | . | / | . | . | . | .
Cc1ncc(CO)c2cc(C(N)=O)c(=Nc3ccccc3)oc12 | . | 35.9 | . | . | . | .
CC(C)c1nc2oc3c(NCc4cccnc4)ncnc3c2c2c1CCC2 | . | / | . | 515[fluorescence artefact?] | . | .
Cc1cc(C)cc(-n2nnnc2SCC(=O)Nc2nc(-c3ccc(F)cc3)cs2)c1 | / | . | / | / | . | /
O=C(Nc1cccc(S(=O)(=O)NC2=NCCC2)c1)C1CC(=O)N(c2ccc3c(c2)OCCO3)C1 (stereo not given) | / | / | / | / | . | /
CCCSc1nnc(Cn2c(=O)sc3ccccc32)n1-c1ccccc1 | . | . | . | . | / | 86[fluorescence artefact?]
Cc1ccc2oc(-c3ccc(NC(=O)CC(C)C)cc3)nc2c1 | . | . | . | 225[fluorescence artefact?] | . | .
Cc1ccc(C(=O)CSC2=C(C#N)C(c3ccco3)C3=C(CC(C)(C)CC3=O)N2)cc1 (stereo not given) | . | . | . | 200 | . | .
Cc1ccc(N(C(=O)Cc2cccs2)C(C(=O)NC2CCCCC2)c2ccccn2)cc1C (stereo not given) | / | / | / | / | . | /
Cc1ccc2cc(C#N)c(SCC(=O)NCc3ccco3)nc2c1 | . | . | 55[fluorescence artefact?] | 237 | . | .
O=C(Nc1cccc(-c2cnc3ccccc3n2)c1)c1ccccc1 | / | . | / | / | . | /
CCN(CC(=O)NCc1cccs1)C(=O)CCc1c[nH]c2ccccc12 | / | / | / | / | . | /
COc1ccc(-c2cc3ccccc3oc2=O)cc1NC(=O)c1ccc(Br)o1 | . | . | 66[fluorescence artefact?] | 231 | . | .
CN1CCc2c(sc3c2C(=O)NC(c2ccccc2)N3)C1 (stereo not given) | / | / | / | / | . | /
CCN(CC)c1ccc(-c2nc3cnccc3n2C)cc1 | . | / | . | . | . | .
Cc1ccc2oc(-c3ccc(NC(=O)c4cccnc4)cc3)nc2c1 | . | . | . | 248 | / | .
